Laboratory results: PubChem BioAssay (Tox21)
Results filed as inconclusive are left out. The source made the active and inactive calls. Unless noted, calls come from the whole dose curve; as a rule, active = well fitted curve in the direction sought with a large enough effect in the repeat runs; inconclusive = weak or mixed curves; inactive = no such curve, though single readings can be large; an effect the other way counts as inactive or inconclusive.

Key:
[1] = qHTS assay for small molecule agonists of the p53 signaling pathway (AID 651631; calls by dose curve; note: nearly all actives have a fitted effect of over 15% in size)
Procedure, shortened: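 Beta-lactamase reporter activity under p53 response elements was quantified in HCT-116 cells by FRET fluorescence, following 16 h incubation with test compounds at 37 °C and 2 h substrate development at room temperature.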

[2] = qHTS assay for small molecules that induce genotoxicity in human embryonic kidney cells expressing luciferase-tagged ATAD5 (AID 651632); note: nearly all actives have a fitted effect of over 15% in size
Procedure, shortened: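 Luminescence read-out: after 16 hr compound exposure at 37C, ATAD5-luciferase HEK293T cells received Amplite, 30 min RT, then CCD imaging. A rise in signal marks genotoxic stress.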

[3] = qHTS assay for small molecules that induce genotoxicity in human embryonic kidney cells expressing luciferase-tagged ATAD5 - cell viability (AID 651634; calls by dose curve; note: nearly all actives have a fitted effect of over 25% in size)
Procedure, shortened: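 HEK293T ATAD5-luc cells, 2,000/well; compound 15.5 hr, 37C/5% CO2; CellTiter-Fluor 30 min, 37C; fluorescence read.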

[4] = qHTS assay for small molecule disruptors of the mitochondrial membrane potential - cell viability (AID 720634; calls by dose curve;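 note: human HepG2 liver cancer cells; series mostly up to about 83 µM; nearly all actives have a fitted effect of over 20% in size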)
Procedure, shortened: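 Luminescence from CellTiter-Glo (ATP content) gave viability in HepG2 cells, read in the same wells as the MMP dye assay after 1 hr compound exposure at 37 C.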

[5] = qHTS assay for small molecule disruptors of the mitochondrial membrane potential (AID 720635)
Procedure, shortened: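 HepG2 cells (2,000/well) attached overnight at 37C, then took compound for 1 hr at 37C, 5% CO2. Mito-MPS dye was added for 30 min; fluorescence was read at 490/535 nm (monomers) and 540/590 nm (aggregates).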

[6] = qHTS assay to test for compound auto fluorescence at 590 nm (red) in HepG2 cells (AID 720674)
Procedure, shortened: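 Intrinsic compound fluorescence in the red window (Ex/Em 540/590 nm) is measured in attached HepG2 cells exposed for 1 hr, DMSO vehicle as baseline, benchmarked to Rose Bengal sodium.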

[7] = qHTS assay to test for compound auto fluorescence at 535 nm (green) in HepG2 cells (AID 720675)
[8] = qHTS assay to test for compound auto fluorescence at 460 nm (blue) in HEK293 cells (AID 720678)
Procedure, shortened: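 HEK293, 2,000 cells/well, 10% dialyzed FBS; attach 4-5 hr 37C; pin compound or DMSO; o/n 37C/5% CO2; fluorescence 405/460 nm; triamterene-equivalent units.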

[9] = qHTS assay to test for compound auto fluorescence at 590 nm (red) in HEK293 cells (AID 720679)
Procedure, shortened: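 Intensity at 540nm excitation and 590nm emission is reported as Rose Bengal sodium-equivalent autofluorescence. Measurements followed overnight exposure (37C, 5% CO2) of HEK293 cells, 2,000 per well, to 23 nL compound.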

[10] = qHTS assay to test for compound auto fluorescence at 535 nm (green) in HEK293 cells (AID 720680)
[11] = qHTS assay to test for compound auto fluorescence at 460 nm (blue) in HEK293 cell free culture (AID 720681)
Procedure, shortened: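 Test compounds were pinned into cell-free culture medium (DMEM with 10% FBS) and fluorescence was read directly at Ex/Em 405/460 nm. Signals were expressed as fluorescence equivalents of triamterene, with DMSO vehicle as control.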

[12] = qHTS assay to test for compound auto fluorescence at 535 nm (green) in HEK293 cell free culture (AID 720682)
Procedure, shortened: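 Each library compound, or DMSO control, is added by pintool to medium alone, comprising DMEM and 10% FBS. Emission at 535 nm following 485 nm excitation is quantified against fluorescein.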

[13] = qHTS assay to test for compound auto fluorescence at 590 nm (red) in HEK293 cell free culture (AID 720683)
Procedure, shortened: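 Tox21 10K library compounds were pinned into cell-free DMEM with 10% FBS and fluorescence was read at excitation 540 nm. Activity is expressed as Rose Bengal sodium equivalency.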

[14] = qHTS assay to test for compound auto fluorescence at 590 nm (red) in HepG2 cell free culture (AID 720684)
Procedure, shortened: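 Readout: intrinsic compound fluorescence at 590 nm emission after 540 nm excitation, scaled to Rose Bengal sodium. Matrix was cell-free MEM with 10% FBS; DMSO vehicle wells served as control.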

[15] = qHTS assay to test for compound auto fluorescence at 460 nm (blue) in HepG2 cell free culture (AID 720685)
Procedure, shortened: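 Cell-free plates of MEM plus 10% FBS received 23 nL compound or DMSO vehicle; blue-channel (405/460 nm) intensity scored against triamterene as reference fluorophore.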

[16] = qHTS assay to test for compound auto fluorescence at 535 nm (green) in HepG2 cell free culture (AID 720686)
[17] = qHTS assay to test for compound auto fluorescence at 460 nm (blue) in HepG2 cells (AID 720687)
Procedure, shortened: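 Cells (2,000/well in MEM with 10% FBS) attached overnight at 37 C, then were exposed to compound or DMSO for 1 hr at 37 C, 5% CO2. Fluorescence read at Ex/Em 405/460 nm, expressed as triamterene-equivalent signal.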

[18] = target: Glucocorticoid receptor (Homo sapiens) (UniProt P04150); test: qHTS assay to identify small molecule agonists of the glucocorticoid receptor (GR) signaling pathway (AID 720691; active = well fitted activation curve with a large enough effect in the signal ratio in the repeat runs, not every such curve was filed as active; the % refers to the signal ratio)
Procedure, shortened: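 HeLa GR-bla reporter line; cells pre-incubated 4 h, compound in DMSO 18 h at 37 C; LiveBLAzer B/G FRET substrate 2 h RT; fluorescence intensity read-out.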

[19] = target: Glucocorticoid receptor (Homo sapiens) (UniProt P04150); test: qHTS assay to identify small molecule antagonists of the glucocorticoid receptor (GR) signaling pathway (AID 720692; active = well fitted inhibition curve with a large enough effect in the signal ratio in the repeat runs, not every such curve was filed as active; the % refers to the signal ratio)
Procedure, shortened: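 Read-out: beta-lactamase FRET substrate fluorescence, 2 h at room temperature, in HeLa cells stably carrying a GRE-driven bla reporter. Compounds were co-incubated with 5 nM dexamethasone agonist (final) for 18 h at 37 C.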

[20] = qHTS assay for small molecule agonists of the p53 signaling pathway - cell viability (AID 651633; calls by dose curve;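 note: p53RE-bla HCT reporter cells with a stable beta-lactamase p53 reporter; series mostly up to about 83 µM; nearly all actives have a fitted effect of over 30% in size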)
Procedure, shortened: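 p53RE-bla cells, seeded at 4,000 per well and rested 5 h at 37 C/5% CO2, received compounds in DMSO for 16 h at 37 C. CellTiter-Glo was then added, and luminescence was read after 30 min at room temperature to gauge cytotoxicity.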

Measured: Potency

Glucocorticoid receptor (Homo sapiens), sequence (P04150 whole entry, looked up): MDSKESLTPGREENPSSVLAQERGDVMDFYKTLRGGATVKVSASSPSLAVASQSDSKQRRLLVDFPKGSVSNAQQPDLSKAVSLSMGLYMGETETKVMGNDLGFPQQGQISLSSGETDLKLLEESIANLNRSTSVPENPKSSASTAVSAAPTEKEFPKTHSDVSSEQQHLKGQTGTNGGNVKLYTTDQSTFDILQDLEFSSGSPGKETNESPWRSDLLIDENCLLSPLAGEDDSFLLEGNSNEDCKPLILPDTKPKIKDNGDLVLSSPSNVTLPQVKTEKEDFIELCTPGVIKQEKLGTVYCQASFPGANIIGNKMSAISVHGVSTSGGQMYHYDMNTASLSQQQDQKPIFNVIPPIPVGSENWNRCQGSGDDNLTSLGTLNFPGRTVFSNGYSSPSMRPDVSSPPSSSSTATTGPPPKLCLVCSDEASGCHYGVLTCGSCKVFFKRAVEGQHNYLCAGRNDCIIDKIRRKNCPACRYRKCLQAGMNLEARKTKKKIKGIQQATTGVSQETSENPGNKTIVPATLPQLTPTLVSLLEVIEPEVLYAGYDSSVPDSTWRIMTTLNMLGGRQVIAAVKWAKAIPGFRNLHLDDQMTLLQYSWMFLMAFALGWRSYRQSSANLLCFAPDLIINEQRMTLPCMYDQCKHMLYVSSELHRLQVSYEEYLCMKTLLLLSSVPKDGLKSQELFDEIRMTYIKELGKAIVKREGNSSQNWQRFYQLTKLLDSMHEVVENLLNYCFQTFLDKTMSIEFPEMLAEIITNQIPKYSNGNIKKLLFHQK

CC(CO)(CO)C(=O)O
not listed: [18] | [19] | [20]
inactive: all other assays above

COc1ccc(-n2nc(C(F)F)cc2-c2ccc(S(C)=O)cc2)cc1 (stereo not drawn)
not listed: [11] | [20]
inactive: all other assays above

Cc1cccc2sc(N)nc12
not listed: [3] | [5]
inactive: all other assays above

COC(CC(C)CCCC(C)(C)O)OC (stereo not drawn)
not listed: [20]
inactive: all other assays above

COc1ccc(C(=O)NCc2ccc(OCCN(C)C)cc2)cc1OC
not listed: [20]
inactive: all other assays above

O=C(O)CCCc1c[nH]c2ccccc12
not listed: [3] | [5] | [11]
inactive: all other assays above

O=C(O)CN1C(=O)c2cccc3cccc(c23)C1=O
not listed: [5] | [7] | [14] | [18] | [19]
inactive: all other assays above
